Measured values published in the supplement of paper PMC11732987, “Enantioselective OTUD7B fragment discovery through chemoproteomics screening and high-throughput optimisation” (Communications Chemistry, 2025).

Columns and labels:
Assay in all cases: log2 ratio of Biotin-Ahx-Ub-VS probe labelling (fragment/DMSO); higher = less target engagement (more negative = stronger competition), active = hit call of the paper (q ≤ 0.05, log2 ratio ≤ -1)
Details in all cases: compound concentration: 200 uM; treatment time: 3 h
[1] = target: USP34 (UniProt Q70CQ2)
Sequence of USP34 (Q70CQ2 whole entry, the tested form may be a part): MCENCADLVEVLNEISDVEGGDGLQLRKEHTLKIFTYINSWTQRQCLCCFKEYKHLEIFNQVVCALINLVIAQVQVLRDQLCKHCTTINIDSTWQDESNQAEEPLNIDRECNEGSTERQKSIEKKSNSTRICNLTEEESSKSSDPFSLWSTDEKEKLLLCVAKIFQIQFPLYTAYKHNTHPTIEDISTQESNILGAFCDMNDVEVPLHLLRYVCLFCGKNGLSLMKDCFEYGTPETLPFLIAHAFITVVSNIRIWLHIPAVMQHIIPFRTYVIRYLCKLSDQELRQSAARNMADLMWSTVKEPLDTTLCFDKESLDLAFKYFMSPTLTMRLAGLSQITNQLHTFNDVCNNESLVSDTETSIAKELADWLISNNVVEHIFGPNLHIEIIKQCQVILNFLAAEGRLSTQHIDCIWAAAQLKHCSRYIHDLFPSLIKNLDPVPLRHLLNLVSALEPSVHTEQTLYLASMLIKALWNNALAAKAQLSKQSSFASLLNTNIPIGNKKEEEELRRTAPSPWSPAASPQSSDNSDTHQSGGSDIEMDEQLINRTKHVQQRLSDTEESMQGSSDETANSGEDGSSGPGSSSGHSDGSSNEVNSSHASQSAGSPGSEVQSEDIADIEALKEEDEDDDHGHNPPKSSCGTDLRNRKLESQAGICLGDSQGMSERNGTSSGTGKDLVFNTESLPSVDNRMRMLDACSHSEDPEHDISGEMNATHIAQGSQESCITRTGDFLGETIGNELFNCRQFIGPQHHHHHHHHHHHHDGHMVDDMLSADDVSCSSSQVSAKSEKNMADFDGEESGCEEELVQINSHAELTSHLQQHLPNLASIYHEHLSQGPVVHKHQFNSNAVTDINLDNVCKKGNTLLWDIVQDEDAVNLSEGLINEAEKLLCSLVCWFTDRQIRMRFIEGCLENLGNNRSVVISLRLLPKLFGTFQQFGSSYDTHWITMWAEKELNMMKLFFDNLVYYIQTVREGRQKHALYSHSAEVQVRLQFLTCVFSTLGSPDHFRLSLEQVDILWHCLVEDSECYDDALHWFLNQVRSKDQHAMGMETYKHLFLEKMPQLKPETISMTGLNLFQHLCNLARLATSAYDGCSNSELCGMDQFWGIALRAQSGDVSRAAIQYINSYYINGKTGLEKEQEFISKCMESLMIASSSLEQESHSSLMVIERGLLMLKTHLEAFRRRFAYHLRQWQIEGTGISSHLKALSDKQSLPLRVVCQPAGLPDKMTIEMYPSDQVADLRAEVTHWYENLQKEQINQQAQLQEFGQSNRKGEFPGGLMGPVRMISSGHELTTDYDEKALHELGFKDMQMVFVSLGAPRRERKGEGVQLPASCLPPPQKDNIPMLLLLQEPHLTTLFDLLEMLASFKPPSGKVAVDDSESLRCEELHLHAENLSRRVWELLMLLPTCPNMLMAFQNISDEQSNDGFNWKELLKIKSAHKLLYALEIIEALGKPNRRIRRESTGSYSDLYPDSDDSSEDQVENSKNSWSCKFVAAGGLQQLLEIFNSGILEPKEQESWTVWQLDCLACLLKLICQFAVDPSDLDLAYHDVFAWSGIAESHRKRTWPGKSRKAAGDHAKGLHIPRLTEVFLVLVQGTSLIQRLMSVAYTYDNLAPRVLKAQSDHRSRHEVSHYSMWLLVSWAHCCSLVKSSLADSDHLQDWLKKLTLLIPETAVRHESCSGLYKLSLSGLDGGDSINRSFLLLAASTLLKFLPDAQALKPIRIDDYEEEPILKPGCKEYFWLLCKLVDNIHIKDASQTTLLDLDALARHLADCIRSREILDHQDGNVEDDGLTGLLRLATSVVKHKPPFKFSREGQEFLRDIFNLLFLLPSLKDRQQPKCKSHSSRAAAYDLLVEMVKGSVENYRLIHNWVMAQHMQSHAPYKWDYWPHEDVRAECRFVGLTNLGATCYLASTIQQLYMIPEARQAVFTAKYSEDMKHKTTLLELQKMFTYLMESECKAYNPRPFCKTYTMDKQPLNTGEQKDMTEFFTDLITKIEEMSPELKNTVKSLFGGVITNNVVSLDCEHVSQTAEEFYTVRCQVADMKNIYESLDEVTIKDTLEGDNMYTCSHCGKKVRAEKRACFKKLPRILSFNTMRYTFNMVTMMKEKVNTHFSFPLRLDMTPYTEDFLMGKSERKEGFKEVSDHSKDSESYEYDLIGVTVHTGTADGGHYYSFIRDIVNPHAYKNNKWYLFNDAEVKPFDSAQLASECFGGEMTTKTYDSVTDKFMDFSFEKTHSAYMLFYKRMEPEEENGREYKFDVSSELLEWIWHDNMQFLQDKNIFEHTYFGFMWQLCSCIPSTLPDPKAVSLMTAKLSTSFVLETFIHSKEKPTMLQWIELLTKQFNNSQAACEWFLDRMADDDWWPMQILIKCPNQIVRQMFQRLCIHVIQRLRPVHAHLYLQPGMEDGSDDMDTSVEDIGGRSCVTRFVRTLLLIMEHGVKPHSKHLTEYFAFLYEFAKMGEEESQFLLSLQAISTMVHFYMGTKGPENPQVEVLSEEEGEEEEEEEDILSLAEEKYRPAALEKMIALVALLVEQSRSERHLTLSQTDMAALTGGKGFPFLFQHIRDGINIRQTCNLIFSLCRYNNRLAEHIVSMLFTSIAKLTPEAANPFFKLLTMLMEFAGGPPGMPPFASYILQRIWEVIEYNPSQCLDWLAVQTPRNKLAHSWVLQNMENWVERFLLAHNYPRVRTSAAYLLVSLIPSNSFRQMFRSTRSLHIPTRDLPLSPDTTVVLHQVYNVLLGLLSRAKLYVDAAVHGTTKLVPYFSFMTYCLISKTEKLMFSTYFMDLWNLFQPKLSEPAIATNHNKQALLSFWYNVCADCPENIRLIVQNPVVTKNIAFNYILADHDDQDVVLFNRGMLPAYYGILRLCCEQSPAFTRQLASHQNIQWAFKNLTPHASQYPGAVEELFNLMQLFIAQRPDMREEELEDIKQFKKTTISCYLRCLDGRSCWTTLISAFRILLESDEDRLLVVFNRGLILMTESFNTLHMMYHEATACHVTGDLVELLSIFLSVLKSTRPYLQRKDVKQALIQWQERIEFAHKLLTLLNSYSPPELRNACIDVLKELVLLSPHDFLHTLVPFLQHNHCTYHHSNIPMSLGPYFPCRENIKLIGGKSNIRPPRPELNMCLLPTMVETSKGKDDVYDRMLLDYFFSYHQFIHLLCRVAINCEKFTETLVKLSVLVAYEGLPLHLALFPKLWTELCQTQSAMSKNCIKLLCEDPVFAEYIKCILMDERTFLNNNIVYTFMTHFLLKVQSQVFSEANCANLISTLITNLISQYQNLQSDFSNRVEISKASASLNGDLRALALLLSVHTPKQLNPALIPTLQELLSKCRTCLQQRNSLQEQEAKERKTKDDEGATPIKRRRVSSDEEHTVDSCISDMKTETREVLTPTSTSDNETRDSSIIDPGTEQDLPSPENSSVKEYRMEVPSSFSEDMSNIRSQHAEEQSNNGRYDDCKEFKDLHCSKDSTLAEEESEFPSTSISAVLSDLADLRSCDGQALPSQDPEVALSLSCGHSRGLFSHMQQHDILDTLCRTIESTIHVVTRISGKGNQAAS
Method in brief: (§1)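 Fragment (200 µM) or vehicle was incubated for 3 h with triplicate HEK293T lysate samples of 495 µg, which were then treated with Biotin-Ahx-Ub-VS at 0.5 µM final for 1 h. Labelled DUBs were enriched on NeutrAvidin, digested with LysC and trypsin, and analysed by diaPASEF LC-MS/MS. Values are average log2 fragment/vehicle ratios from an unpaired t-test on global-median-normalised Spectronaut label-free quantities, using proteins with ≥2 unique peptides.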

[2] = target: T1, USP36 (UniProt Q9P275)
T1 sequence (whole entry): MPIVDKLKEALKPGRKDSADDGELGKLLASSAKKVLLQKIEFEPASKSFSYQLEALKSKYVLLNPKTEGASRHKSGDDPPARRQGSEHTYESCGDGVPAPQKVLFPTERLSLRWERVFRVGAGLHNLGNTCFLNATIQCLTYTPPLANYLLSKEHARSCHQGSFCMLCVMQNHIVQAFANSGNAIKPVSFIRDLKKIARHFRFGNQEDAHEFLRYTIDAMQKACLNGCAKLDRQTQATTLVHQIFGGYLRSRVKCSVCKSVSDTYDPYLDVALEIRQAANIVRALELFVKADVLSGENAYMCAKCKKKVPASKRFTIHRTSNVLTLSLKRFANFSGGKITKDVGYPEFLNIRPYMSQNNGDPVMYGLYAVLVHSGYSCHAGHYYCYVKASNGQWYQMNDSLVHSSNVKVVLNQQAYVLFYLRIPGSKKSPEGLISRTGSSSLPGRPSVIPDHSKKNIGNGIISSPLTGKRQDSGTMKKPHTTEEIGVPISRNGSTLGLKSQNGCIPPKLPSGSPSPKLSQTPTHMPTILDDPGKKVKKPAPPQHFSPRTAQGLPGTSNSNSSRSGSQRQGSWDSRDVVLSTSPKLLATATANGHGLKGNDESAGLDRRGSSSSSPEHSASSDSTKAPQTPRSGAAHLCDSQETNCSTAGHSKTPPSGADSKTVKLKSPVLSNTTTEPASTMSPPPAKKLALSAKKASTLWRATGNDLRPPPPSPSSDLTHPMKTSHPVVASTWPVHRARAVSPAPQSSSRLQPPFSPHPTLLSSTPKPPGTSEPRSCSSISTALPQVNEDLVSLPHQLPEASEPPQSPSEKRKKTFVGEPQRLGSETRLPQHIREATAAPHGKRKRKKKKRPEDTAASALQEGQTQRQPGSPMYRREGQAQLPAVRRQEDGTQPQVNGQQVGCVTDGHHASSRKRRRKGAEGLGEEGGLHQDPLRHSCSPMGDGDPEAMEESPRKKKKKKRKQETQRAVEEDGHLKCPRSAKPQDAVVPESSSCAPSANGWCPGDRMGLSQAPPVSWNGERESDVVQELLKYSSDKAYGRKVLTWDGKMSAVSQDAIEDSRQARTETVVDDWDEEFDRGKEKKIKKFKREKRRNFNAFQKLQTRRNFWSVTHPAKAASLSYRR
Method in brief: as §1

[3] = target: T2, USP38 (UniProt Q8NB14)
T2 sequence (whole entry): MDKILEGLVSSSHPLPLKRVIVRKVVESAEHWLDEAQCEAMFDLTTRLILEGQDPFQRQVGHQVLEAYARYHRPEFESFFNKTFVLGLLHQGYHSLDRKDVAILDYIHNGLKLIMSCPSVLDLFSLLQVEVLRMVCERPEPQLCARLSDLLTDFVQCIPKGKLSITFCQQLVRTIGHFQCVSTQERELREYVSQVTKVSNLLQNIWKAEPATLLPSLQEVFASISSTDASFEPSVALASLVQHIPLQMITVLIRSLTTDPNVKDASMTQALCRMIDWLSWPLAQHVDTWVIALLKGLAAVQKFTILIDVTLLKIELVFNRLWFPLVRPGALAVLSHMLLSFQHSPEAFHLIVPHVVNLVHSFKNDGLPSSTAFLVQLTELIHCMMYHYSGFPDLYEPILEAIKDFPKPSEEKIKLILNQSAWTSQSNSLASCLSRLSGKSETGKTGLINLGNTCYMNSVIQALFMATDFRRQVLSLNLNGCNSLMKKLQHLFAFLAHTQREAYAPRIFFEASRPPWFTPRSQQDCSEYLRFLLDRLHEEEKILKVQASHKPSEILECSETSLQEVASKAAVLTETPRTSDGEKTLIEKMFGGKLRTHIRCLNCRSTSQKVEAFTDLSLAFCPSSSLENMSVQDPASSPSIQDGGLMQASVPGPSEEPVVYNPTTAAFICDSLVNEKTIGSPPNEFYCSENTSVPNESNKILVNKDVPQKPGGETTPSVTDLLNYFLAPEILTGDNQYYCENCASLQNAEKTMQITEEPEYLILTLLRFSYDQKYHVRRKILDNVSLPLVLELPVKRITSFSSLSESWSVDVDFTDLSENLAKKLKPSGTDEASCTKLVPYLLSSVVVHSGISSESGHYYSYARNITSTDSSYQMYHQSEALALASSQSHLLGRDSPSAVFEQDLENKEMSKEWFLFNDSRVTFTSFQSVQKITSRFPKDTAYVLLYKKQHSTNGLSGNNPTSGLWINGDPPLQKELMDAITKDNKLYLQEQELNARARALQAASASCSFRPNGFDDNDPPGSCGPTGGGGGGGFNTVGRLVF
Method in brief: as §1

[4] = target: T3, USP39 (UniProt Q53GS9)
T3 sequence (whole entry): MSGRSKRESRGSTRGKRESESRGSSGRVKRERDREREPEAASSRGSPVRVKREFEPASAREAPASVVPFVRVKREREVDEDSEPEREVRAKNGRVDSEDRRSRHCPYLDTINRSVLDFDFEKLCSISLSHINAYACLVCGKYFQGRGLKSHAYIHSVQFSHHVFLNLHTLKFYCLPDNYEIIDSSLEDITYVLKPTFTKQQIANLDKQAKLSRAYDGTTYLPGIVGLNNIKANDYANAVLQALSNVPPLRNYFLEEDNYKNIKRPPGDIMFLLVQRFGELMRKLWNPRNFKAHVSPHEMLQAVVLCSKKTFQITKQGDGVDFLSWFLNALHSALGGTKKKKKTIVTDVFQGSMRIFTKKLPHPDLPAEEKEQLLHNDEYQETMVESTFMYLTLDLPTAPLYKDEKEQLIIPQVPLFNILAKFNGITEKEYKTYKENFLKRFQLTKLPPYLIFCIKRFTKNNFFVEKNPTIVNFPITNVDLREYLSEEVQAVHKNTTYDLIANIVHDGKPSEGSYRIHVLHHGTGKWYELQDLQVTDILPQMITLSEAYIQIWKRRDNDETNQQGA
Method in brief: as §1

[5] = target: T4, USP4 (UniProt Q13107)
T4 sequence (whole entry): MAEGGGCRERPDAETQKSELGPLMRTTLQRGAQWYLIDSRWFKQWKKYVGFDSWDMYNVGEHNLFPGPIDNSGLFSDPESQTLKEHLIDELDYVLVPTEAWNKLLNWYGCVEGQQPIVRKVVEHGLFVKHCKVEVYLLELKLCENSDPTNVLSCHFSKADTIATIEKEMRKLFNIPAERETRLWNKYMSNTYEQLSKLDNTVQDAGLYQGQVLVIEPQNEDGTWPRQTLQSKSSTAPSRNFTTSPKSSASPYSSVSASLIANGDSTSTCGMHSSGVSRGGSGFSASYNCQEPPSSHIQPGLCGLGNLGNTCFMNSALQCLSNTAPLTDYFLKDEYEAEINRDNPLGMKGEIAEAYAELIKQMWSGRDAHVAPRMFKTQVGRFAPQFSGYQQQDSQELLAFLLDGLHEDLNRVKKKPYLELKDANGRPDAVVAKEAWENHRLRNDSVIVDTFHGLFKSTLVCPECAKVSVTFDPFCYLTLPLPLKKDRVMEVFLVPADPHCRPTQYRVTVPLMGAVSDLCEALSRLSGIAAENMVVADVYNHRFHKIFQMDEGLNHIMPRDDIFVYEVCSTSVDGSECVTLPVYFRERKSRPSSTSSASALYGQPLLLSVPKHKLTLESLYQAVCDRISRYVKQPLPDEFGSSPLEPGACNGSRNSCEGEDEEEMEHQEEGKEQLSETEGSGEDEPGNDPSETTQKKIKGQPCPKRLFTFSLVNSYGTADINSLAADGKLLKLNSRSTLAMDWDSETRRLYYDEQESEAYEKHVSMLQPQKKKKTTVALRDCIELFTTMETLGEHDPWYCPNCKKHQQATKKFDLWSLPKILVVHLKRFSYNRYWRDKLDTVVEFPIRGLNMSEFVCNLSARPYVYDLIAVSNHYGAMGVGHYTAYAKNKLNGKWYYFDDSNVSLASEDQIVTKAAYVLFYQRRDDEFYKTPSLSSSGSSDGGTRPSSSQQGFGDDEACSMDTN
Method in brief: as §1

Measured: log2 ratio of Biotin-Ahx-Ub-VS probe labelling

CCCn1nccc1NC(=O)CCl
inactive: [1] -0.0454 | [2] -0.015 | [3] -0.241 | [4] -0.211 | [5] -0.159
